Here are results for 15 sequences from publication PMC10812921, “Transcriptional Coactivator BOB1 (OBF1, OCA-B) Modulates the Specificity of DNA Recognition by the POU-Domain Factors OCT1 and OCT2 in a Monomeric Configuration”.

In one assay the target is POU1 (OCT1 POU domain) (human, UniProt P14859 260-458). In words: EMSA-SELEX-seq; no BOB1; 20 mM Tris-HCl pH 7.6, 140 mM NaCl, 10% glycerol, 0.5 mM EDTA, 0.05% Triton X-100, 0.1 mg/mL BSA, 0.1 mg/mL poly(dI-dC), 5 mM DTT, room temperature, 20 min; high values mean tight binding. The note with it: protein: recombinant; dsDNA, one strand shown. A digest of the protocol:
(§1)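 After expression in E. coli BL21, tagged POU-domain proteins were purified under denaturing conditions and then renatured. Each binding reaction held 30 ng protein and 300 ng of a PCR-amplified double-stranded random 35-nt library in 20 μL Tris–HCl pH 7.6 binding buffer, with or without 28 ng coactivator protein, for 20 min at RT. Bands holding complexes were cut from native 6% PAGE, eluted and PCR-amplified across four rounds, and the output was Illumina-sequenced. The value given for binding preference is the share, in percent, of sequenced 8-mers fitting a motif pattern.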

Assay [1] deals with POU1 (OCT1 POU domain);BOB1 (OBF1, OCA-B) (human;human, UniProt P14859;Q16633 260-458;1-256, |). The assay can be described thus: EMSA-SELEX-seq; with BOB1 (ternary complex band); 20 mM Tris-HCl pH 7.6, 140 mM NaCl, 10% glycerol, 0.5 mM EDTA, 0.05% Triton X-100, 0.1 mg/mL BSA, 0.1 mg/mL poly(dI-dC), 5 mM DTT, room temperature, 20 min; high values mean tight binding. The settings on record: protein: recombinant;recombinant; copies: 1;1; dsDNA, one strand shown. A digest of the protocol: as §1
For orientation: Mobility shift assays separate free from complexed probe on a gel.

For assay [2], the target named is T1, POU2 (OCT2 POU domain);BOB1 (OBF1, OCA-B) (human;human, UniProt P09086;Q16633 175-386;1-256, |).
T1 sequence 1: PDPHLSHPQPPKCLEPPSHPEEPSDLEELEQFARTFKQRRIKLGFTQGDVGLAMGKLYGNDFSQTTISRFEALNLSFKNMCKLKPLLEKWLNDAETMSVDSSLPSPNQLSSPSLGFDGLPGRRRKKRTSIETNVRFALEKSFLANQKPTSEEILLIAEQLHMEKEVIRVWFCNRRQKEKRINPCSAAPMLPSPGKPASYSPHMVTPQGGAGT
T1 sequence 2: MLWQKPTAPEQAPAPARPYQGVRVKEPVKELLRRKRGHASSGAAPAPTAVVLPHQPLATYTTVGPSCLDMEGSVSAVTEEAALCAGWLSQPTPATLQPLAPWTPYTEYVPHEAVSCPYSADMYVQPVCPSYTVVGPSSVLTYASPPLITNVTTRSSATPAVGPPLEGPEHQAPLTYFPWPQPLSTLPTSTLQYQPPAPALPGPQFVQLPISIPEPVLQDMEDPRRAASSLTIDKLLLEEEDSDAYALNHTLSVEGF
The description is as above. The note with it: protein: recombinant;recombinant; copies: 1;1; dsDNA, one strand shown. The gist of the method: as §1

For another assay, the target named is T2, POU2 (OCT2 POU domain) (human, UniProt P09086 175-386).
T2 sequence: T1 sequence 1
The assay can be described thus: EMSA-SELEX-seq; no BOB1; 20 mM Tris-HCl pH 7.6, 140 mM NaCl, 10% glycerol, 0.5 mM EDTA, 0.05% Triton X-100, 0.1 mg/mL BSA, 0.1 mg/mL poly(dI-dC), 5 mM DTT, room temperature, 20 min; high values mean tight binding. The settings on record: protein: recombinant; dsDNA, one strand shown. A digest of the protocol: as §1

POU1 (OCT1 POU domain), sequence (P14859 260-458): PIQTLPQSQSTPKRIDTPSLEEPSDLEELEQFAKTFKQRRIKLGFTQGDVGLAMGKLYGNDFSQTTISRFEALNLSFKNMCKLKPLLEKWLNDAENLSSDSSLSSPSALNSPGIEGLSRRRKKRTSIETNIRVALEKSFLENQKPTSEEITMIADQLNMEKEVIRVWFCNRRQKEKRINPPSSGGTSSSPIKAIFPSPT

As for ACTCCAAC, the results for the binding signal (with POU1 (OCT1 POU domain); in assay [1]; in assay [2]) were 0.0126 % of ANNNNAAN 8-mers, 0.0113 % of ANNNNAAN 8-mers and 0.0198 % of ANNNNAAN 8-mers, respectively.
With AACTTAAT, the binding signal is 0.0995 % of ANNNNAAN 8-mers with POU1 (OCT1 POU domain), 0.117 % of ANNNNAAN 8-mers with POU2 (OCT2 POU domain), 0.0613 % of ANNNNAAN 8-mers in assay [1] and 0.0677 % of ANNNNAAN 8-mers in assay [2].
The corresponding values for AGGACAAT are 0.042 % of ANNNNAAN 8-mers, 0.0345 % of ANNNNAAN 8-mers, 0.0496 % of ANNNNAAN 8-mers and 0.0421 % of ANNNNAAN 8-mers.
The corresponding values for AGAACAAA are 0.032 % of ANNNNAAN 8-mers, 0.0524 % of ANNNNAAN 8-mers, 0.032 % of ANNNNAAN 8-mers and 0.033 % of ANNNNAAN 8-mers.
For ATTCCAAC, in that order: 0.0339 % of ANNNNAAN 8-mers, 0.0432 % of ANNNNAAN 8-mers, 0.0269 % of ANNNNAAN 8-mers and 0.0223 % of ANNNNAAN 8-mers.
For the sequence ATGTAAAA, the binding signal with POU1 (OCT1 POU domain) is 0.714 % of ANNNNAAN 8-mers; with POU2 (OCT2 POU domain) it was 0.496 % of ANNNNAAN 8-mers; in assay [1], 0.631 % of ANNNNAAN 8-mers; in assay [2], 0.618 % of ANNNNAAN 8-mers.
For ATCTAAAC, in that order: 0.0229 % of ANNNNAAN 8-mers, 0.0374 % of ANNNNAAN 8-mers, 0.0379 % of ANNNNAAN 8-mers and 0.0495 % of ANNNNAAN 8-mers.
AGTGCAAC: the binding signal with POU1 (OCT1 POU domain) was 0.0118 % of ANNNNAAN 8-mers; with POU2 (OCT2 POU domain), 0.0219 % of ANNNNAAN 8-mers; in assay [1], 0.0113 % of ANNNNAAN 8-mers; in assay [2], 0.0215 % of ANNNNAAN 8-mers.
The corresponding values for ACCTAAAA are 0.021 % of ANNNNAAN 8-mers, 0.0311 % of ANNNNAAN 8-mers, 0.0254 % of ANNNNAAN 8-mers and 0.0157 % of ANNNNAAN 8-mers.
In the case of AAGCGAAC, the binding signal in the assay with POU1 (OCT1 POU domain) is 0.0221 % of ANNNNAAN 8-mers; with POU2 (OCT2 POU domain) it was 0.0178 % of ANNNNAAN 8-mers; in assay [1], 0.0176 % of ANNNNAAN 8-mers; in assay [2], 0.0231 % of ANNNNAAN 8-mers.
In the case of AAGGCAAC, the binding signal with POU1 (OCT1 POU domain) was 0.0187 % of ANNNNAAN 8-mers; with POU2 (OCT2 POU domain) it was 0.0167 % of ANNNNAAN 8-mers; in assay [1], 0.0195 % of ANNNNAAN 8-mers; in assay [2], 0.0264 % of ANNNNAAN 8-mers.
For ATATCAAT, in that order: 0.117 % of ANNNNAAN 8-mers, 0.139 % of ANNNNAAN 8-mers, 0.0804 % of ANNNNAAN 8-mers and 0.0776 % of ANNNNAAN 8-mers.
Turning to AGCCAAAT, the binding signal with POU1 (OCT1 POU domain) was 0.0858 % of ANNNNAAN 8-mers; with POU2 (OCT2 POU domain), 0.0702 % of ANNNNAAN 8-mers; in assay [1], 0.167 % of ANNNNAAN 8-mers; in assay [2], 0.0892 % of ANNNNAAN 8-mers.
For AGGGAAAC, in that order: 0.0648 % of ANNNNAAN 8-mers, 0.0518 % of ANNNNAAN 8-mers, 0.0991 % of ANNNNAAN 8-mers and 0.0413 % of ANNNNAAN 8-mers.
The corresponding values for AAGAGAAC are 0.0271 % of ANNNNAAN 8-mers, 0.0391 % of ANNNNAAN 8-mers, 0.0285 % of ANNNNAAN 8-mers and 0.0289 % of ANNNNAAN 8-mers.
